Results filed as inconclusive are left out. Values without a mark were called inactive. The source made the active and inactive calls. Calls follow the shape of the dose curve; as a rule, active = well fitted curve in the direction sought with a large enough effect; inconclusive = small, poorly fitted or top-dose-only effect, or another doubt; inactive = no such curve, though single readings can be large; an effect the other way counts as inactive or inconclusive.
Assays:
[1] = target: Aldehyde dehydrogenase, mitochondrial (Homo sapiens) (UniProt P05091); assay: qHTS for Inhibitors of the Aldehyde Dehydrogenase Family (ALDH2) Primary screen (AID 2061308); also: nearly all actives have a fitted effect of over 55% in size; also: potency is read from the fitted curve at half-maximal effect
[2] = target: Retinaldehyde dehydrogenase 3 (Homo sapiens) (UniProt P47895); assay: qHTS for Inhibitors of the Aldehyde Dehydrogenase Family (ALDH1A3) Validation screen (AID 2061312); also: nearly all actives have a fitted effect of over 45% in size
[3] = target: Retinaldehyde dehydrogenase 3 (Homo sapiens) (UniProt P47895); assay: qHTS for Inhibitors of the Aldehyde Dehydrogenase Family (ALDH1A3) Primary screen (AID 2061315)
[4] = BET inhibitor-based combinations targeting novel dependencies in MECOM-rearranged (r) AML: OCI-AML3 cell line (AID 2202232); details: Potency: OCI-AML3 viability; also: potency is read from the fitted curve at half-maximal effect; nearly all actives have a fitted effect of over 35% in size
Method in brief: (§1)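 AML cell lines seeded at 500 cells/well, treated with 11-point dose curves for 48 h. Viability by CellTiter-Glo luminescence, normalised to DMSO and empty wells; activity expressed as AUC and per-cell-line Z-transformed AUC.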

[5] = BET inhibitor-based combinations targeting novel dependencies in MECOM-rearranged (r) AML: MV-4-11 cell line (AID 2202233); also: nearly all actives have a fitted effect of over 45% in size; also: potency is read from the fitted curve at half-maximal effect
Method in brief: (§2)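 Cells at 500/well were exposed for 48 hr to MIPE v5.0 drugs as 11-point dose curves. Viability was read by CellTiter-Glo luminescence and normalized to DMSO and empty-well controls. Activity was expressed as AUC and per-cell-line Z-AUC.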

[6] = BET inhibitor-based combinations targeting novel dependencies in MECOM-rearranged (r) AML: HNT-34 cell line (AID 2202234); also: potency is read from the fitted curve at half-maximal effect; nearly all actives have a fitted effect of over 35% in size
Method in brief: as §2

[7] = BET inhibitor-based combinations targeting novel dependencies in MECOM-rearranged (r) AML: UCSD-AML1 cell line (AID 2202235); also: potency is read from the fitted curve at half-maximal effect; nearly all actives have a fitted effect of over 40% in size
Method in brief: as §2

[8] = BET inhibitor-based combinations targeting novel dependencies in MECOM-rearranged (r) AML: AML-191 cell line (AID 2202236; also: potency is read from the fitted curve at half-maximal effect; nearly all actives have a fitted effect of over 35% in size)
Method in brief: as §1

[9] = BET inhibitor-based combinations targeting novel dependencies in MECOM-rearranged (r) AML: AML-194 cell line (AID 2202237; also: potency is read from the fitted curve at half-maximal effect; nearly all actives have a fitted effect of over 40% in size)
Method in brief: as §1

[10] = target: Retinal dehydrogenase 2 (Homo sapiens) (UniProt O94788); assay: qHTS for Inhibitors of the Aldehyde Dehydrogenase Family (ALDH1A2) Confirmation screens (AID 2061314); also: nearly all actives have a fitted effect of over 65% in size; also: potency is read from the fitted curve at half-maximal effect
[11] = BET inhibitor-based combinations targeting novel dependencies in MECOM-rearranged (r) AML: SET-2 cell line (AID 2202231); details: SET-2 AML cells viability, CellTiter-Glo luminescence, 48 h; viability: hits give low values, concentration not given here; also: potency is read from the fitted curve at half-maximal effect; nearly all actives have a fitted effect of over 35% in size
Method in brief: as §1

[12] = target: Aldehyde dehydrogenase 1A1 (Homo sapiens) (UniProt P00352); assay: qHTS for Inhibitors of the Aldehyde Dehydrogenase Family (ALDH1A1) Confirmatory screens (AID 2061316); also: potency is read from the fitted curve at half-maximal effect; nearly all actives have a fitted effect of over 65% in size

SMILES: Cn1ncc(Cl)c1-c1cc(C(=O)N[C@H](CN)Cc2ccc(F)c(F)c2)sc1Cl
- Potency [1]: inactive
- Potency [2]: inactive
- Potency [3]: inactive
- Potency [4]: 18.6 µM (active)
- Potency [5]: 16.6 µM (active)
- Potency [6]: 16.6 µM (active)
- Potency [7]: 13.2 µM (active)
- Potency [8]: 26.3 µM (active)
- Potency [9]: 16.6 µM (active)

SMILES: CC(=O)NC(c1ccco1)c1cc(Cl)c2ccc(Cl)nc2c1O (configuration not stated)
- Potency [1]: inactive
- Potency [10]: 6.34 µM (active)

SMILES: COCCOC(=O)C1=C(C)NC2=C(C(=O)CC(c3ccccc3OC)C2)C1c1cccc(O)c1 (configuration not stated)
- Potency [1]: inactive
- Potency [2]: inactive
- Potency [3]: inactive
- Potency [11]: 16.6 µM (active)
- Potency [4]: 7.42 µM (active)
- Potency [5]: 5.25 µM (active)
- Potency [8]: 14.8 µM (active)

SMILES: C[C@H]1O[C@@H](O[C@H]2[C@@H](O)C[C@H](O[C@H]3[C@@H](O)C[C@H](O[C@H]4CC[C@@]5(C)[C@H](CC[C@@H]6[C@@H]5C[C@@H](O)[C@]5(C)[C@@H](C7=CC(=O)OC7)CC[C@]65O)C4)O[C@@H]3C)O[C@@H]2C)C[C@H](O)[C@@H]1O
- Potency [1]: inactive
- Potency [2]: inactive
- Potency [3]: inactive
- Potency [4]: 0.118 µM (active)
- Potency [5]: 0.105 µM (active)
- Potency [6]: 0.105 µM (active)
- Potency [7]: 0.132 µM (active)
- Potency [9]: 0.118 µM (active)

SMILES: CC(=O)Nc1ncc(S(=O)(=O)Nc2cnccc2C(=O)Nc2nc(-c3ccccc3)cs2)s1
- Potency [1]: inactive
- Potency [10]: 10.1 µM (active)
- Potency [3]: inactive
- Potency [12]: 20.1 µM (active)

SMILES: c1nc(NCC2CCCOC2)c2cc(-c3ccc4c(c3)OCO4)ccc2n1 (configuration not stated)
- Potency [1]: inactive
- Potency [10]: 11.3 µM (active)
- Potency [3]: inactive

SMILES: O=C(Nc1ncc(Cc2ccc(C(F)(F)F)cc2)s1)c1ccc(-c2ccc([N+](=O)[O-])cc2)o1
- Potency [1]: inactive
- Potency [10]: 22.5 µM (active)
- Potency [3]: inactive

SMILES: CNCc1ccc(C)c(NC(=O)c2ccc(Nc3nc(-c4ccccc4)c4ccccc4n3)cc2)c1
- Potency [1]: inactive
- Potency [2]: inactive
- Potency [3]: inactive
- Potency [4]: 16.6 µM (active)
- Potency [5]: 13.2 µM (active)
- Potency [6]: 20.9 µM (active)
- Potency [8]: 20.9 µM (active)

SMILES: CON(C)C(=O)N1N=C(c2cc(F)ccc2F)S[C@@]1(CCCN)c1ccccc1
- Potency [1]: inactive
- Potency [2]: inactive
- Potency [3]: inactive
- Potency [11]: 0.0295 µM (active)
- Potency [4]: 0.0093 µM (active)
- Potency [5]: 0.0118 µM (active)
- Potency [7]: 0.0105 µM (active)
- Potency [8]: 0.0132 µM (active)

SMILES: O=C(NCC#CCSc1nnc(-c2cccc3ccccc23)o1)c1cccs1
- Potency [1]: inactive
- Potency [10]: 12.7 µM (active)
- Potency [3]: inactive
- Potency [12]: 8.96 µM (active)

SMILES: O=C(c1ccc(F)c(F)c1Nc1ccc(I)cc1F)N1CC(O)([C@@H]2CCCCN2)C1
- Potency [1]: inactive
- Potency [2]: inactive
- Potency [3]: inactive
- Potency [6]: 0.742 µM (active)
- Potency [7]: 0.296 µM (active)
- Potency [8]: 8.33 µM (active)
- Potency [9]: 7.42 µM (active)

SMILES: O=C(/C=C\n1cnc(-c2cc(C(F)(F)F)cc(C(F)(F)F)c2)n1)N1CC(F)(F)C1
- Potency [1]: inactive
- Potency [2]: inactive
- Potency [3]: inactive
- Potency [11]: 1.66 µM (active)
- Potency [5]: 1.32 µM (active)
- Potency [6]: 5.25 µM (active)
- Potency [7]: 0.934 µM (active)
- Potency [8]: 1.32 µM (active)
- Potency [9]: 1.05 µM (active)

SMILES: CS(=O)(=O)N1CCN(c2nc(-c3ccc(Br)cc3)cs2)CC1
- Potency [1]: inactive
- Potency [10]: inactive
- Potency [3]: inactive

SMILES: Cc1ccc(-c2ccc(=O)n(CC(=O)N(C)C(C)c3ccco3)c2)cc1 (configuration not stated)
- Potency [1]: inactive
- Potency [10]: 2.01 µM (active)
- Potency [3]: inactive

SMILES: Cc1ccc2nc3sc(C(=O)N4CCN(C5CCN(C)CC5)CC4)cc3cc2c1
- Potency [1]: inactive
- Potency [10]: inactive
- Potency [3]: inactive
- Potency [12]: 12.7 µM (active)

SMILES: COc1ccc(C(=O)CC2(O)C(=O)Nc3c(Cl)ccc(Cl)c32)cc1 (configuration not stated)
- Potency [1]: inactive
- Potency [2]: inactive
- Potency [3]: inactive
- Potency [11]: 0.934 µM (active)
- Potency [5]: inactive
- Potency [8]: 1.05 µM (active)
- Potency [9]: 1.86 µM (active)

SMILES: NC(=O)C1CCN(c2nc(-c3ccc(N4CCCCC4)nc3)cs2)CC1
- Potency [1]: inactive
- Potency [10]: 12.7 µM (active)
- Potency [3]: inactive

SMILES: Cc1ccc(S(=O)(=O)c2ncccc2[N+](=O)[O-])cc1
- Potency [1]: 6.31 µM (active)
- Potency [10]: 0.449 µM (active)

SMILES: CC(=O)Nc1sc2c(c1-c1nc3ccccc3s1)CCN(C(C)C)C2
- Potency [1]: inactive
- Potency [10]: 28.3 µM (active)
- Potency [3]: inactive

SMILES: CCOc1ccc(NC(=O)NCC2CCCN2c2ccc(OC)cc2)cc1 (configuration not stated)
- Potency [1]: inactive
- Potency [10]: 14.2 µM (active)

SMILES: Cn1ncc(Cl)c1-c1cc(C(=O)NC(CN)Cc2ccc(F)c(F)c2)oc1Cl (configuration not stated)
- Potency [1]: inactive
- Potency [2]: inactive
- Potency [3]: inactive
- Potency [4]: 18.6 µM (active)
- Potency [5]: 11.8 µM (active)
- Potency [6]: 18.6 µM (active)
- Potency [7]: 13.2 µM (active)
- Potency [8]: 20.9 µM (active)
- Potency [9]: 18.6 µM (active)

SMILES: Cc1ccc(CNc2ccc(N3CCOCC3)cc2)cc1
- Potency [1]: inactive
- Potency [10]: 11.3 µM (active)

SMILES: Cc1cnc(Nc2ccc(CN3CCOCC3)cc2)nc1Nc1cccc(S(=O)(=O)NC(C)(C)C)c1
- Potency [1]: inactive
- Potency [2]: inactive
- Potency [3]: inactive
- Potency [11]: 2.63 µM (active)
- Potency [5]: 0.417 µM (active)
- Potency [7]: 1.48 µM (active)
- Potency [8]: 2.63 µM (active)
- Potency [9]: 2.35 µM (active)

Reference: PubChem BioAssay (NCATS)
